TRHR agonist: activates the human TRH receptor; P34981; TRHR cells, calcium flux fluo-8, FDSS agonist mode; activation, % at 2 µM; 0.18% of 360,000 active; further: 0% is about no effect
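Steps: seed TRHR cells overnight; add fluo-8 no-wash Ca dye, RT 30 min–1.5 h; record 10 s baseline; pin-transfer compounds; monitor fluorescence 1 cycle/s for the agonist window. Calcium increases flag candidate agonists.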
D1 PAM: enhances dopamine response at the human D1 receptor; AID 504651; HEK293 TREx D1 cells, calcium flux, dopamine EC20 potentiation; potentiation, % at 10 µM; P21728; 0.036% of 360,000 active; in the data active means potentiation above about 30%; further: 0% is about no effect
Target sequence (P21728 whole entry, looked up): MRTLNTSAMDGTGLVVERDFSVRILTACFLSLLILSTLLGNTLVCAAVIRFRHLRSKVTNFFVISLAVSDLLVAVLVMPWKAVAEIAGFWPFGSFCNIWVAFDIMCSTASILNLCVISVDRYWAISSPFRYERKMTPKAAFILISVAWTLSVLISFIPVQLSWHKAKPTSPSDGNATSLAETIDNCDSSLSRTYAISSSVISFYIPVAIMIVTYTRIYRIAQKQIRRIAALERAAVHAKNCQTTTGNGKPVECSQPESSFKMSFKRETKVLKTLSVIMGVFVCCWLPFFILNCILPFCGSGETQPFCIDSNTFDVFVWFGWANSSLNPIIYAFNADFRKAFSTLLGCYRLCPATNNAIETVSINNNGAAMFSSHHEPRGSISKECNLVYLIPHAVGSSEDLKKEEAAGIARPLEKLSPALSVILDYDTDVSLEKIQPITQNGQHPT
D1 ag: activates the human D1 dopamine receptor | P21728 | HEK293 T-REx D1 cells, calcium flux, agonist mode | activation, % at 2 µM | 1% of 360,000 active; further: 0% is about no effect
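Agonism was scored from calcium flux recorded over 180 s (1 read/s) after pintool compound addition, following a 10-cycle baseline. Cells were inducible force-coupled HEK293 TREx D1, plated overnight at 30 C and loaded with no-wash calcium dye.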
TRHR PAM: allosteric enhancers of human TRH receptor. TRHR cells, fluo-8 calcium fluorescence, EC20 TRH enhancement. enhancement, % at 2 µM. 0.66% of 360,000 active. AID 493056; in the data active means enhancement above about 30%; further: 0% is about no effect
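TRHR-expressing cells loaded with fluo-8 calcium dye were read kinetically (ex 480/em 530) during compound addition, then stimulated with an EC20 of TRH (10 nM final). Enhancement of the Gq-mediated intracellular calcium response was scored.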
D1 antagonist: blocks dopamine activation of the human D1 receptor. 3.2% of 360,000 active. P21728. activity change, negative = inhibition, % at 10 µM. HEK293 TREx D1 cells, calcium flux, dopamine EC80; hits give low values. AID 504652; in the data active means activity change below about -30%; further: on the % scale 0 is the no-effect control and ±100 the full control effect
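Using tetracycline-induced force-coupled D1 Hek293 cells and a calcium dye, signals were followed for 180 s after compound, then for 180 s after EC80 dopamine, to detect inhibitors.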
Starred values were filed as active, the others as inactive; x = no result shown; ! = not active in a repeat. The list is not random: actives were taken first. Their share in the collection is about 4.7%. Unless noted, no stated cut-off is given here; in the data, active means activation above about 30%; inactive means the rest.

SMILES	TRHR agonist	D1 PAM	D1 ag	TRHR PAM	D1 antagonist
CCOC(=O)C1=C(N)Oc2c(oc(CO)cc2=O)C1c1c(F)cccc1Cl (stereo unspecified)	-1	2	0	8	-64*
CCn1nnc2cc(C(=O)NCCc3ccccc3F)ccc21	-1	0	3	3	17
CCN1CCN(c2ncc3c(n2)CCN(Cc2ccc(C)s2)C3)CC1	0	-1	0	4	-32*
COc1cccc(C(=O)c2c[nH]c(C(=O)NCc3cccnc3)c2)c1	0	-4	4	1	-14
COc1cc(OC)cc(C(=O)Nc2nnc(NC(=S)Nc3ccccc3)s2)c1	1	-7	1	36*	28
Cc1ccc(N(CC(=O)NCCSc2ccccc2)S(=O)(=O)c2ccc(F)cc2)cc1	3	-2	19	-9	-31*
CCCC(=O)Nc1ccccc1N1CCN(C(=O)C(C)C)CC1	-1	-1	0	32*	11
Cc1cccc2[nH]c3c(N4CCC5(CC4)OCCO5)ncnc3c12	-1	-10	6	5	-17
CSc1cccc(N2CC(C(=O)Nc3ccccc3N3CCCC3)CC2=O)c1 (stereo unspecified)	-1	-8	1	-8	-32*
CCOCCCNc1nc2c(C)cccn2c(=O)c1/C=C1\SC(=S)N(C(C)CC)C1=O (stereo unspecified)	21	0	114*	2	-7
CCOC(=O)c1sc(NC(=O)Nc2ccc(Cl)cc2)nc1C	-1	-11	20	2	-44*
Cc1cc(NS(=O)(=O)c2ccc(NC(=O)COc3c(C)ccc(C)c3C)cc2)nc(C)n1	0	3	-1	6	-23
Cc1cccc(NC(=O)CCNS(=O)(=O)c2cccc3nonc23)c1	-1	-3	3	4	-50*!
COC(=O)c1ccc2c(=O)n(CCCCCC(=O)N3CCN(c4cc(C)ccc4C)CC3)c(=O)[nH]c2c1	0	-1	4	1	-14
Cc1ccc(OCC(=O)Nc2ccc(S(=O)(=O)N3CCN(C)CC3)cc2)cc1	1	-10	11	2	-24
Cn1c(=O)c2c(ncn2CC(O)CNc2ccc(Cl)cc2)n(C)c1=O (stereo unspecified)	0	-6	2	2	-37*
CC(C)(C)n1ncc2c(=O)n(CC(=O)NCc3ccccc3)cnc21	0	-3	0	1	-3
O=C(Cc1c(F)cccc1Cl)N1CCOCC1	0	-4	-1	-4	-36*
O=C(COC(=O)c1cc(Cl)ccc1[N+](=O)[O-])NCc1ccc(Cl)cc1Cl	0	10	1	39*	-11
O=C(Nc1cccc2ncccc12)c1ccc([N+](=O)[O-])o1	0	-10	2	20	-39*
CN(C)c1ccc(N=Cc2nc(-c3ccccc3)oc2OC(=O)c2cccc(Cl)c2)cc1	7	-1	27	-2	-32*
CC(C)C(C(=O)NCC1CCCO1)N(CC1CCCO1)C(=O)CNS(=O)(=O)c1ccccc1 (stereo unspecified)	-1	0	0	2	6
CCCN1CCC(NC(=O)c2cccc(Oc3ccccc3)c2)CC1	2	-5	2	-4	-14
COc1cccc(OCc2cc(C(=O)N3CCN(C)C(c4ccccc4)C3)no2)c1 (stereo unspecified)	0	-4	2	0	4
Cc1ccc(C(=O)NC(=S)N2CCN(c3ccccc3F)CC2)cc1	0	-4	1	-4	-42*
SMILES	TRHR agonist	D1 PAM	D1 ag	TRHR PAM	D1 antagonist
Cc1ccccc1-c1nc(CN2CCC(C(=O)NCCc3ccccc3)CC2)c(C)o1	0	-4	23	3	-6
Cn1cccc1/C=C(/C#N)C(N)=S	-2	-4	2	-26	-49*
Cc1ccccc1-c1nc(CS(=O)(=O)CC(=O)NCCCc2ccccc2)c(C)o1	1	-3	15	2	-18
CCCn1c(=O)cc(N)n(-c2ccc(OC(F)(F)F)cc2)c1=O	0	-6	3	-7	-10
O=C(NCc1ccccc1CN1CCCC1)c1cccc(N2CCCC2=O)c1	0	x	4	2	-37*
CCCCNC(=O)c1oc2ccc(S(=O)(=O)N3CCCC3)cc2c1C	0	-7	0	15	8
Cc1nc2sc(C(=O)c3ccccc3)c(N)c2c(C)c1C	-1	-3	0	-15	3
COc1cccc2sc(Nc3nnc(-c4cccs4)o3)nc12	1	-4	2	5	-46*
COc1cc(OC)cc(C(=O)NC2CCCN(Cc3ccc(Cl)cc3)C2)c1 (stereo unspecified)	0	-1	1	2	-4
O=C(CN1C(=O)NC2(CCCCCC2)C1=O)c1ccc(Cl)cc1	0	-3	5	10	-11
COc1cccc2c(=O)c3c(cnn3C)n(C)c12	0	-1	2	-3	2
O=C(Nc1ccccc1C(=O)N1CCCCC1)c1cccs1	1	1	4	2	-17
Cc1c(-c2cccc(NC(=O)c3ccc(F)c(F)c3)c2)nc2ncccn12	0	-2	0	0	-36*
COc1cc(/C=N/NC(=O)CNC(=O)c2ccco2)ccc1O	0	-2	4	-7	-48*
Cn1nnnc1Sc1ncnc2scc(-c3cc4ccccc4o3)c12	1	-6	3	-3	-44*!
COc1ccc(-c2cc(=O)n(CCC#N)[nH]2)cc1	0	6	-1	3	-4
Cc1ccc(-c2cc(-c3ccccc3)c(C#N)c(SCC(O)CS(=O)(=O)Cc3ccccc3)n2)cc1 (stereo unspecified)	1	1	11	5	-39*
Cc1nnsc1C(=O)N/N=C/c1ccc2ccccc2c1O	65*	5	138*	15	6
CN(C)CCCN(C(=O)CCc1ccccc1)c1nc2c(F)cccc2s1	15	-13	35*	-3	3
Cn1c(=O)oc2cc(S(=O)(=O)CCC(=O)N3CCN(c4cccc(Cl)c4)CC3)ccc21	0	-7	2	-3	-18
Cc1ccc(C)c(S(=O)(=O)c2nnn3c2nc(NC(C)C)c2sccc23)c1	0	-7	1	-14	-60*
CCOC(=O)c1[nH]c(C)c(C(=O)NC)c1C	-1	1	2	10	-5
O=C(COC(=O)c1cc(=O)[nH]c2ccc(Br)cc12)c1ccccc1	-2	2	0	33*	108

From PubChem
